According to PubChem BioAssay (NCI):
About 79,000 compounds went through this panel and 15% of them were active in at least one assay; those are over-represented in the sample as a whole. No stated cut-off is given here; in the data, active means growth inhibition above about 70%; inactive means the rest.

Legend:
[1] = NCI Yeast Anticancer Drug Screen. Data for the rad50 strain (AID 155);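 further: 0% = growth of vehicle-only cultures of the same strain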; details: S. cerevisiae rad50 strain growth inhibition; at 50.0 µM; active compounds read high
In short: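 DNA repair mutant yeast, compound exposure, growth read-out; inhibition is taken relative to vehicle.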

[2] = NCI Yeast Anticancer Drug Screen. Data for the mec2-1 strain (AID 157); details: S. cerevisiae mec2-1 strain, at 50.0 µM, active compounds read high
In short: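 mec2-1 yeast strain, carrying an alteration in DNA damage repair or cell cycle control, was exposed to compounds; growth inhibition was measured relative to vehicle-treated controls.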

[3] = NCI Yeast Anticancer Drug Screen. Data for the sgs1 mgt1 strain (AID 161);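 further: 0% = growth of cultures given vehicle only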; details: S. cerevisiae sgs1 mgt1 strain, at 50.0 µM, active compounds read high
In short: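 This yeast growth screen uses a strain with defined DNA-repair lesions; compound-treated growth is compared with vehicle-treated growth.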

[4] = NCI Yeast Anticancer Drug Screen. Data for the cln2 rad14 strain (AID 165);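 further: 0% = growth equal to vehicle treated cultures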; details: S. cerevisiae cln2 rad14 strain, at 50.0 µM, active compounds read high
In short: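 Yeast carrying cln2 and rad14 alterations (cell cycle control and DNA damage repair) were exposed to compounds. Growth inhibition was measured against vehicle-treated controls.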

[5] = NCI Yeast Anticancer Drug Screen. Data for the bub3 strain (AID 167); details: S. cerevisiae bub3 mutant strain, at 50.0 µM, active compounds read high
In short: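 In this screen, a yeast mutant lacking normal mitotic checkpoint function is challenged with compound. Relative growth versus vehicle gives the inhibition value.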

[6] = NCI Yeast Anticancer Drug Screen. Data for the mlh1 rad18 strain (AID 175); details: S. cerevisiae mlh1 rad18 strain growth inhibition; at 50.0 µM; active compounds read high
In short: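 Growth inhibition of the yeast strain was measured after compound exposure and expressed relative to vehicle-treated controls. The strain carries defined defects in DNA damage repair.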

Measured: growth inhibition

O=C(NC(=S)Nc1ccc(Cl)c(Cl)c1)c1cccc([N+](=O)[O-])c1
inactive: [1] -6.45% | [2] 3.35% | [3] 10.9% | [4] 0.65% | [5] -3.2% | [6] 5.7%

CC(Oc1ccc([N+](=O)[O-])cc1)c1ccccc1 (stereo not given)
inactive: [1] -21.6% | [2] -0.55% | [3] -3.7% | [4] -37.1% | [5] -23.4% | [6] 1.4%

COc1ccc(C(=O)CCN(C)C)cc1
inactive: [1] 15.6% | [2] -5.85% | [3] -7.65% | [4] -11.3% | [5] -7.5% | [6] -4.6%

O=C(Nc1ccc(N=Nc2ccccc2)cc1)c1ccc(Cl)cc1
inactive: [1] -11.1% | [2] 2.3% | [3] 12.1% | [4] -60.1% | [5] 2.35% | [6] -7.95%

Oc1ccccc1CNc1ncc(Cl)cc1Cl
inactive: [1] 24.9% | [2] 16% | [3] 26.8% | [4] -5.15% | [5] 39.1% | [6] 19.4%

CC(C)CC1NC(=S)N(c2ccccc2)C1=O (stereo not given)
inactive: [1] -11% | [2] -18.4% | [3] -13.7% | [4] -10.1% | [5] -8.05% | [6] -24.7%

Cc1[nH]c2nccn2c(=O)c1CCCl
inactive: [1] 10.2% | [2] -14.7% | [3] 9.6% | [4] -13.2% | [5] -13.6% | [6] 7.1%

CCCCCCCCNC(=O)c1ccccc1C(=O)O
inactive: [1] 1.6% | [2] 14.9% | [3] 51.2% | [4] -32.8% | [5] 44.6% | [6] 13.4%

N#Cc1c(-c2ccc(Cl)cc2)c2c(n(C3OC(CO)C(O)C(O)C3O)c1=S)CCC2 (stereo not given)
inactive: [1] 12.5% | [2] 32.1% | [3] 61.3% | [4] 31.9% | [5] 50.4% | [6] 42.4%

Cc1ccc(S(=O)(=O)NN=C2CCCCCC2)cc1
inactive: [1] 8.65% | [2] 7.55% | [3] 8.75% | [4] -24.9% | [5] -12.4% | [6] 5.65%

N#Cc1c(-c2ccco2)cc(-c2ccc(N)cc2)[nH]c1=O
inactive: [1] -0.6% | [2] 4.7% | [3] 17.7% | [4] 15.8% | [5] -8.9% | [6] 6.9%

COC(=O)c1c(C(=O)Nc2ccccc2)c(-c2ccccc2)n(NC(N)=O)c1C
inactive: [1] 8.35% | [2] 3.25% | [3] 4.2% | [4] -17.4% | [5] -1.75% | [6] 17%

C=CCN1C(SC)=NC(=O)C1(c1ccccc1)c1ccccc1
inactive: [1] 14.8% | [2] 9.95% | [3] 8.75% | [4] -10.2% | [5] 10.2% | [6] 22.8%

COC(=O)c1cc(=O)n(C)c2ccc(OC)cc12
inactive: [1] 21.1% | [2] 10.8% | [3] -5.3% | [4] 9.75% | [5] 13.6% | [6] 20.7%

CCOC(=O)c1c(-c2ccc(OC)cc2)c(C#N)c(=S)n(C2OC(CO)C(O)C(O)C2O)c1-c1ccccc1 (stereo not given)
inactive: [1] 6.7% | [2] -29% | [3] -20% | [4] -11.6% | [5] -12.4% | [6] 2.95%

Cc1cc(N(CCC#N)CCC#N)ccc1/C=C(\NC(=O)/C=C/c1ccccc1)C(=O)Nc1ccccc1Cl
inactive: [1] 32.3% | [2] 13.8% | [3] 42.1% | [4] 9.7% | [5] 1.2% | [6] 14.9%

CCOC(NCc1ccc(OC)c(OC)c1)OCC
inactive: [1] 3.6% | [2] -11.8% | [3] 6.45% | [4] 3.55% | [5] 17.1% | [6] 11.3%

O=C(N/N=C/c1ccc(Cl)cc1Cl)c1cccc2ccccc12
inactive: [1] 8.2% | [2] -6.3% | [3] -15% | [4] -5.6% | [5] 11.6% | [6] 3.1%

O=C(OCC1OC(OC(=O)c2ccccc2)C(F)C1OC(=O)c1ccccc1)c1ccccc1 (stereo not given)
inactive: [1] -2.65% | [2] -18.6% | [3] 7.15% | [4] -20.1% | [5] -8.25% | [6] 7.9%

Clc1ccc(C(CI)c2ccccc2Cl)cc1 (stereo not given)
inactive: [1] 10.8% | [2] 11.3% | [3] 12.3% | [4] 13.8% | [5] 27.9% | [6] 6.05%
